Bioassay records deposited in PubChem by several laboratories.
Only some compounds are listed: those with a hit (about 4% of all), similar ones and a draw of the others.
VHR inh abs – blocks human VHR1 dual specificity phosphatase; P51452; recombinant VHR phosphatase, pNPP absorbance; inhibition, % at 13.3 µM; 0.52% of 290,000 active; AID 1654; in the data active means inhibition above about 50%
Bead autofluor – flagged as autofluorescent in microsphere protease counterscreen; compound autofluorescence counterscreen, microsphere flow cytometry; active compounds read high; fluorescence intensity (no concentration beside the values); 3.1% of 360,000 active; AID 624483; in the data active means fluorescence intensity above about 16000
Anthrax LF prot – anthrax lethal factor protease inhibition; P15917; multiplex microsphere protease cleavage assay, LF; inhibition, % at 10 µM; 0.12% of 360,000 active; AID 588501
BoNT-A LC inh2 – blocks Botulinum neurotoxin A light chain protease. multiplex microsphere protease substrate cleavage, flow cytometry. inhibition, % at 10 µM. 0.17% of 360,000 active
MazEF act – MazEF (E. coli) toxin RNase activation | AID 504720 | activation, % at 20 µM | 0.32% of 350,000 active | FAM/BHQ RNA-DNA oligo cleavage fluorescence, 5 h | P0AE70; in the data active means activation above about 50%
BoNT F protease – BoNT F light chain protease inhibition. Multiplex microsphere protease cleavage assay, flow cytometry. inhibition, % at 10 µM. 0.22% of 360,000 active; in the data active means inhibition above about 35%, passing the limit was not always enough
BoNT-A LC CP2 – BoNT/A light chain protease inhibition | inhibition, % at 10 µM | multiplex microsphere protease cleavage assay, flow cytometry | shares compounds with BoNT-A LC inh2 | 10% of 150 active; in the data active means inhibition above about 24%
LF protease CP2 – inhibitors of Bacillus anthracis lethal factor protease. multiplex microsphere protease cleavage assay. inhibition, % at 10 µM. 7% of 150 active. shares compounds with BoNT-A LC inh2; in the data active means inhibition above about 25%
BoNTF LC inh 2 – BoNT/F light chain protease inhibition | AID 602336 | inhibition, % at 10 µM | 7% of 150 active | multiplex microsphere protease cleavage assay, flow cytometry | shares compounds with BoNT-A LC inh2; in the data active means inhibition above about 25%
Each line names hits and unclear results; the compound was inactive in the other large screens (follow-up assays come after a bar, where shown). Unless noted, no stated cut-off is given here; in the data, active means inhibition above about 30%; inconclusive means no clear call, values can overlap the other calls; inactive means below that.

Cc1ccc(CSc2nnc(-c3cccs3)n2C)cc1	none
COc1ccc(O)c(/C=N/NS(=O)(=O)c2ccc(C)cc2)c1	none
COc1ccc(-c2cc3c(c4c2ccn4C)C2CCC3C2)cc1OC (centres undefined)	none (no result: VHR inh abs, MazEF act) | BoNT-A LC CP2 inactive | LF protease CP2 inactive | BoNTF LC inh 2 inactive
Cn1ccc2c(-c3ccc(F)cc3F)cc3c(c21)C1CCC3C1 (centres undefined)	none (no result: VHR inh abs, MazEF act) | BoNT-A LC CP2 inactive | LF protease CP2 inactive | BoNTF LC inh 2 inactive
COC(=O)C1=C(c2cc3ccccc3s2)C[C@@H]2CC[C@H]1N2C(=O)NCC1CC1	none (no result: VHR inh abs)
Cc1ccccc1-n1nc2c(c1NC(=O)c1ccco1)CS(=O)(=O)C2	none
Cn1ccc2c(-c3cccnc3)cc3c(c21)C1CCC3C1 (centres undefined)	none (no result: VHR inh abs, MazEF act) | BoNT-A LC CP2 inactive | LF protease CP2 inactive | BoNTF LC inh 2 inactive
Cn1ccc2c(-c3ccc(F)nc3)cc3c(c21)C1CCC3C1 (centres undefined)	Anthrax LF prot 37, BoNT-A LC inh2 50 (no result: VHR inh abs, MazEF act) | BoNT-A LC CP2 33 | LF protease CP2 32 | BoNTF LC inh 2 inactive
